From PubChem BioAssay
Most compounds without a hit are left out; they make up all but 14% or so of the library.
MARV entry inh: inhibitors of Marburg virus binding or cell entry; Marburg virus pseudotyped entry inhibition, cell reporter; Potency, µM (highest dose often 37.8 µM), without a hit: top-dose activity change, negative = inhibition, usual class: inhibitors; actives 1.8% (n = 300,000); AID 540276; calls by dose curve; tested in HEK293 cells; also: potency is read from the fitted curve at half-maximal effect
HCMV antiviral: human cytomegalovirus inhibition; HFF cells, HCMV-luciferase reporter, 72 h; stronger effect = lower value; activity change, negative = inhibition, % at 57.5 µM; actives 4.5% (n = 410,000); in the data active = activity change below about -60%; inconclusive = no clear call, values can overlap the other calls; inactive = above about -39%
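HFF cells seeded 16 h at 37C, treated with compounds, infected with luciferase-reporter HCMV at MOI 1 PFU/cell; luciferase read at 72 h post infection, normalized to buffer-only and Salinomycin controls.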
Pf growth 48h: inhibits P. falciparum growth in the first generation, 48 h; AID 504832; P. falciparum luciferase growth in erythrocytes, 48 h; actives 5.9% (n = 310,000); Potency, µM (highest dose often 28.7 µM), for inactives: top-dose activity change, negative = inhibition, most hits filed as inhibitors; also: potency is read from the fitted curve at half-maximal effect
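Erythrocytes infected with P. falciparum carrying an integrated firefly luciferase reporter (2% hematocrit, 0.1% parasitemia final) were exposed to compounds in RPMI 1640 with 0.5% Albumax at 37 C, 5% CO2. Growth inhibition was scored as reduced luminescence.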
Pf growth 96h: P. falciparum growth inhibition at 96 hours; AID 504834; P. falciparum luciferase reporter growth, 96 h; Potency, µM (series often up to 28.7 µM), for inactives: at the top dose activity change, negative = inhibition, usual class: inhibitors; actives 6.9% (n = 320,000); also: potency is read from the fitted curve at half-maximal effect
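P. falciparum expressing integrated firefly luciferase grown in erythrocytes (2% hematocrit, 0.05% parasitemia final) with compounds for 96 hours at 37 C, 5% CO2. Growth inhibition read as loss of luminescence after adding luciferase detection reagent.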
HCV inh: blocks hepatitis C virus; Huh7.5.1 HCVcc-Cre infection, luciferase reporter, 44 h; Potency, µM (highest dose often 41.8 µM), without a hit: top-dose activity change, negative = inhibition, actives largely listed as inhibitors; actives 3.4% (n = 340,000); AID 651820; also: potency is read from the fitted curve at half-maximal effect
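Seed cells (1,000/well) for 4 h; treat with compound and infect with HCVcc-Cre, moi about 0.5. Incubate 44 h, then detect luciferase activity.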
Lassa entry inh: inhibitors of Lassa virus binding or cell entry. actives 1.2% (n = 300,000). Potency, µM (highest dose often 37.9 µM), inactives show top-dose activity change, negative = inhibition, actives largely listed as inhibitors. Lassa virus pseudotype entry inhibition, cell reporter; calls by dose curve; tested in HEK293 cells; also: potency is read from the fitted curve at half-maximal effect; nearly all actives have a fitted effect of over 50% in size
Starred values were filed as active, the others as inactive; u = inconclusive; x = no result shown; ! = a repeat was not active; [ ] = remark or other dose. Unless noted, calls follow the shape of the dose curve; as a rule, active = well fitted inhibition curve with a large enough effect; inconclusive = small, poorly fitted or top-dose-only effect, or another doubt; inactive = no such curve, though single readings can be large or run the other way. % is scaled to controls: 0 for no effect and ±100 for the full control effect.

SMILES | MARV entry inh | HCMV antiviral | Pf growth 48h | Pf growth 96h | HCV inh | Lassa entry inh
O=C1N/C(=N\S(=O)(=O)Cc2ccccc2)S/C1=C/c1cccc([N+](=O)[O-])c1 | x | -31 | u | u | 22% | x
COc1ccccc1N1CCN(C2CCN(S(=O)(=O)c3ccc(C)cc3)CC2)CC1 | u | 0 | u | 4.1µM* | -1% | -17%
O=C(COC(=O)C1C2CC3OC(=O)C1C3C2)Nc1ccccc1 (configuration not stated) | 0%[46.1 µM] | -11 | 9% | u | 9% | 10%[46.1 µM]
O=C(O)c1c2c(nc3ccc(S(=O)(=O)N4CCC(C(=O)NC5CCCCCC5)CC4)cc13)CCCC2 | x | 13 | u | u | 0% | x
COCCNC(=S)N/N=C/c1c2ccccc2cc2ccccc12 | u | -13 | 6.6µM* | 3.7µM* | u | -16%
CCOC(=O)C1=CCN(S(=O)(=O)c2ccc(Cl)cc2)C1c1cccc(C)c1 (configuration not stated) | x | -87* | x | x | x | x
Cc1cc(Cl)ccc1OCC(=O)NCCOC(=O)Nc1sc(=S)n(C)c1C | 14% | u | 7% | 4.7µM* | u | -16%
OC(COc1ccc2ccccc2c1)CN1CCN(c2ccc(F)cc2)CC1 (configuration not stated) | x | x | 17% | -28% | 5% | x
FC(F)(F)c1ccc(CN2C[C@@H]3C(c4ccc(C(F)(F)F)cc4)C4(c5cccnc5)CC3(C4)[C@H]2c2ccccc2)cc1 (some centres not stated) | x | -73* | 2.1µM* | 2.1µM* | 10% | x
O=C(Nc1ccncc1)C1c2ccccc2Oc2ccccc21 | 6% | 28 | 5.9µM* | x | 20% | 0%
O=C(N/N=C/c1ccccc1OCc1ccccc1Cl)c1cccnc1 | u | -21 | 12% | 440% | -8% | u
Cc1c(NC(=O)OCCNC(=O)Nc2ccccc2)sc(=S)n1C | 7% | -27 | 12% | 4.7µM* | 12% | 6%
c1ccc(N2CCN(c3nnc(Cc4cccnc4)c4ccccc34)CC2)nc1 | 17% | u | 7.4µM* | -10% | u | 0%
CCC1CCc2c(sc3nc(SCC(=O)NCc4ccco4)n(-c4ccccc4)c(=O)c23)C1 (configuration not stated) | u | -75* | 12µM* | -28% | -1% | -22%
CCN1C(=S)NC(c2ccccc2)C(C(=O)OC)=C1C (configuration not stated) | -2%[14.2 µM] | x | x | x | x | x
COc1cccc(-c2nc(SCc3cccc(Br)c3)n3[nH]c(=O)cc3n2)c1 | x | 10 | x | x | x | 15%[46.1 µM]
COc1cccc(C2=CC(c3ccccc3F)n3ncc(C(=O)Nc4ccc(F)cc4)c3N2)c1 (configuration not stated) | x | -32 | x | x | x | u
COC(=O)c1cc(S(=O)(=O)N2CCN(c3ccc(C(C)=O)cc3)CC2)cn1C | x | -23 | -9% | 15% | -3% | x
CCOc1ccc(C2c3c(oc4ccccc4c3=O)C(=O)N2c2ccc(C)cn2)cc1OC (configuration not stated) | x | 48 | 4% | 23% | -4% | x
CCOc1ccc2[nH]c(=O)c(CN(CCO)Cc3nnnn3CCc3ccccc3)cc2c1 | 1% | 21 | x | 22% | -12% | 10%
O=C1CCCN1c1ccc(Br)cc1 | 4% | -37 | 27% | x | -16% | -11%
COc1ccc(S(=O)(=O)N2CCN(C(=O)c3c(C)nn(-c4ccccc4)c3C)CC2)cc1 | 29% | 33 | 10µM* | 8.3µM* | -2% | -24%
Brc1ccc2c(c1)C(c1cccs1)=NNC(c1cccnc1)=N2 | u | -30 | 1% | -10% | -8% | -13%
CNC(=S)N/N=C(\C)c1ccccc1 | 8% | -97* | 54% | u | 16% | u
O=C(NNS(=O)(=O)c1ccc(Cl)cc1)c1sccc1-n1cccc1 | -9% | -10 | 1% | 44% | -8% | -1%
SMILES | MARV entry inh | HCMV antiviral | Pf growth 48h | Pf growth 96h | HCV inh | Lassa entry inh
Nc1ccc(Nc2ccccc2N)cc1 | -23% | 18 | u | -24% | 11µM* | u
Cc1c(OCC(=O)NCc2ccncc2)ccc2c3c(c(=O)oc12)CCC3 | x | 6 | u | 13µM* | 3% | x
CC(C)C(NC(=O)C(C(C)C)N(C)C)C(=O)N(C)C(C(=O)N1CCCC1C(=O)N1CCCC1C(=O)NCc1ccccc1)C(C)C (configuration not stated) | u | -86* | x | x | 31% | u
Cc1c(C(=O)NC2=NCCS2)cccc1[N+](=O)[O-] | -14%[46.1 µM] | -2 | 21% | 13% | -6% | u
CCn1c2ccccc2c2cc(C#N)c(N)nc21 | x | -5 | x | x | 13µM* | x
CC(C)C[C@@H](CN(N=O)[C@@H](Cc1ccccc1)CN(C)N=O)N(CCc1ccccc1)N=O | x | -23 | u | u | -18% | x
Cc1cccc(/C=N/c2sc3c(c2C(=O)OC(C)(C)C)CCN(C)C3)c1O | u | 35 | u | 1.9µM* | u | 17%
COc1ccc(Cl)cc1S(=O)(=O)N(C)CC(=O)NCCCn1ccnc1 | -5%[46.1 µM] | -13 | 16% | 34% | 24% | 15%
Cc1ccc(/C=C2/CNC/C(=C/c3ccc(C)cc3)C2=O)cc1 | u | -29 | x | x | 8.9µM* | u
Cc1nc2ccccc2c(=O)n1/N=C/c1ccccc1F | u | -29 | x | 9.3µM* | -5% | -2%[46.1 µM]
CCOC(=O)c1cnc2ccc(OCC)cc2c1NCCN1CCOCC1 | -29%[46.1 µM] | -37 | u | u | -12% | 9%
CCOc1ccc(NCc2nnc(SCc3ccccc3Cl)n2-c2ccccc2)cc1 | u | -10 | u | 346% | u | u
CCCCCCCCNS(=O)(=O)CCNCCc1ccccc1 | x | -17 | x | x | 16% | x
NC1CCCCC1N=Cc1c(O)n(CCc2ccc(F)cc2)c(=O)[nH]c1=O (configuration not stated) | 6% | u | u | 4.7µM* | u | -5%
COC(=O)c1sc(NC(=O)c2cc3nc(-c4ccc(Br)cc4)cc(C(F)(F)F)n3n2)c(C(=O)OC)c1C | x | -1 | x | x | x | 18%[46.1 µM]
Cc1ccccc1CNC(=O)c1cnc2sc(N3CCOCC3)nn2c1=O | x | 49 | x | x | x | 13%[46.1 µM]
COC(=O)C1=C(C)NC(C)=C(C(=O)OC(C)C)C1c1cccc2nonc12 (configuration not stated) | x | -3 | x | x | -25% | x
C=CCc1ccc(OC(=O)NC2CCCCC2)c(OC)c1 | u | -2 | 38% | -31% | 0% | 12%
